Results taken from publication PMC5540273 (PLoS ONE, 2017).

How the values were obtained:
Conditions in all cases: concentration: 1 μM, replicates: in singlicate; n = 1
[1] = test system: T1, PRKR
T1 construct: gene EIF2AK2

[2] = test system: PRKX
[3] = test system: PRP4
[4] = test system: T2, PYK2
T2 construct: gene PTK2B

[5] = test system: QSK
[6] = test system: RAF1
[7] = test system: RET
[8] = test system: RIOK1
[9] = test system: RIOK2
[10] = test system: RIOK3
[11] = test system: RIPK1
[12] = test system: RIPK2
[13] = test system: RIPK4
[14] = test system: RIPK5
[15] = test system: ROCK1
[16] = test system: ROCK2
[17] = test system: ROS1
[18] = test system: RPS6KA4(Kin.Dom.1-N-terminal)
[19] = test system: RPS6KA4(Kin.Dom.2-C-terminal)
[20] = test system: RPS6KA5(Kin.Dom.1-N-terminal)
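Note: KINOMEscan kinase panel screen.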

Structure (SMILES)	%Inh [1]	%Inh [2]	%Inh [3]	%Inh [4]	%Inh [5]	%Inh [6]	%Inh [7]	%Inh [8]	%Inh [9]	%Inh [10]	%Inh [11]	%Inh [12]	%Inh [13]	%Inh [14]	%Inh [15]	%Inh [16]	%Inh [17]	%Inh [18]	%Inh [19]	%Inh [20]
CN1c2ccc(-c3ccc(C(=O)NCCO)cc3)cc2-c2[nH]ncc2S1(=O)=O	1%	0%	0%	6%	5%	0%	13%	30%	22%	17%	1%	13%	0%	27%	0%	41%	8%	25%	49%	0%
Nc1n[nH]c2nnc(-c3ccccc3)cc12 [SB-517389]	0%	0%	33%	0%	0%	6%	88%	26%	0%	0%	0%	17%	17%	0%	0%	0%	0%	4%	38%	5%
CCc1nc(-c2cccc(C)c2)c(-c2ccnc(NC(=O)c3ccccc3)c2)s1	0%	0%	10%	11%	0%	22%	0%	14%	8%	4%	0%	52%	42%	0%	35%	0%	0%	0%	8%	3%
Cc1cc(N2CCC(NS(=O)(=O)c3ccc(F)cc3)CC2)nc(Nc2cccc(C#N)c2)n1.O=C(O)C(F)(F)F [GSK1653537]	0%	0%	3%	37%	9%	0%	29%	45%	0%	25%	57%	0%	4%	0%	0%	0%	7%	0%	0%	28%
CC(C)(C)c1ccc(-n2cnc3c(N)ncnc32)cc1 [SKF-97263]	0%	19%	7%	4%	0%	0%	8%	22%	26%	23%	1%	0%	16%	14%	0%	0%	15%	0%	2%	19%
Cl.O=S(=O)(c1cccc(F)c1)c1ccc(Nc2ncnc3cc(Br)sc23)cc1Cl [GSK306886]	0%	24%	13%	0%	0%	10%	97.9%	9%	3%	22%	29%	42%	0%	16%	9%	14%	12%	16%	0%	0%
CCCc1ccc(S(=O)(=O)NC2CCN(c3ccnc(Nc4ccc(OC)cc4)n3)C2)cc1 (centres unmarked) [GSK1379737]	0%	0%	60%	10%	0%	0%	28%	0%	0%	0%	0%	0%	0%	0%	12%	28%	5%	4%	0%	0%
CSc1ccc(NC2=C(c3ccccc3Cl)C(=O)NC2=O)cc1 [SB-342411]	0%	0%	0%	0%	8%	15%	14%	16%	0%	0%	0%	32%	6%	0%	0%	0%	0%	0%	0%	5%
COc1ccc(-c2oc3ncnc(N)c3c2-c2ccc(OC)cc2)cc1 [SB-589132]	0%	3%	64%	7%	6%	44%	11%	0%	0%	0%	2%	28%	1%	0%	41%	0%	0%	0%	0%	0%
Cl.Cn1ccc(-c2cccc(Nc3ccnc4cc(-c5nccs5)ccc34)c2)n1 [GW525701]	5%	0%	61%	45%	4%	18%	5%	14%	22%	0%	0%	16%	23%	0%	26%	39%	0%	0%	0%	24%
Nc1nc(-c2ccc3c(N)n[nH]c3c2)cc(N2CCC[C@@H](C(=O)Nc3ccccc3)C2)n1.O=C(O)C(F)(F)F.O=C(O)C(F)(F)F [GSK2288359]	0%	71%	26%	0%	0%	0%	0%	79%	12%	82%	10%	5%	13%	3%		61%	0%	0%	0%	0%
COc1ccc(Nc2nccc(N3CCC(NC(=O)c4cccc(NC(C)=O)c4)C3)n2)cc1 (centres unmarked) [GSK1379732]	0%	0%	48%	0%	0%	0%	0%	37%	0%	0%	21%	7%	0%	0%	33%	50%	8%	21%	0%	9%
C[C@@H]1CCN(C(=O)CO)C[C@@H]1N(C)c1ncnc2[nH]ccc12	0%	7%	0%	0%	0%	0%	0%	0%	0%	0%	0%	0%	0%	12%	16%	23%	0%	88%	0%	0%
CN1CCC(n2cnc(-c3ccc(F)cc3)c2-c2ccnc(NC3CCNCC3)n2)CC1 [SB-229482]	0%	0%	0%	11%	0%	46%	20%	25%	8%	22%	0%	0%	45%	7%	35%	25%	0%	14%	0%	1%
CS(=O)(=O)CCNCc1nc(-c2ccc3ncnc(Nc4ccc(OCc5cccc(F)c5)c(Cl)c4)c3c2)cs1.Cl [GW583340]	0%	0%	0%	0%	0%	1%	0%	10%	0%	17%	2%	42%	6%	1%	5%	0%	0%	10%	0%	0%
